# Several values for one entry are separate records, joined by “and”; a condition that tells them apart may be missing. Identical values can stand only once. Results filed as inconclusive are left out. Activity calls are given as the source filed them. Rule for the calls, unless noted: active = hit-call score of the fitted dose curve at least 0.9, where 1 is the maximum; inactive = score below 0.9.
# How the values were obtained:
# [1] = ATG_NFI_CIS: Attagene CIS-FACTORIAL HepG2 Assay for human Nuclear Factor I (NFI) (AID 2282989); conditions: HepG2 cis-regulatory reporter, NFI response element transcription; actives raise or lower the signal
# Summary of the method: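 Multiplexed cis-reporter system in human HepG2 cells reports native TF activity as reporter mRNA induction 24 h post-dose. Fragments labelled with 6-FAM, HpaI-digested and resolved by capillary electrophoresis; activity fitted both directions versus DMSO.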
# [2] = target: Myc proto-oncogene protein (Homo sapiens) (UniProt P01106); test: ATG_Myc_CIS: Attagene CIS-FACTORIAL HepG2 Assay for human Myelocytomatosis (Myc) Proto-Oncogene Transcription Factor (AID 2282990); conditions: HepG2, Attagene cis-reporter transcription factor activity; actives raise or lower the signal
# Summary of the method: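 HepG2 cells transiently transfected with multiple cis-promoter-driven reporter transcription units, so endogenous TF activity is read. After 24 h compound exposure, reporter mRNA was quantified by RT-PCR, 6-FAM labelling, HpaI digestion and capillary electrophoresis; bidirectional fit versus DMSO.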
# [3] = ATG_NRF2_ARE_CIS: Attagene CIS-FACTORIAL HepG2 Assay for human Nuclear Factor Erythroid 2 Related Factor 2 (NFR2) response to Antioxidant Response Elements (ARE) (AID 2282992); conditions: HepG2 Attagene ARE/NRF2 reporter, transcription factor activity; actives raise or lower the signal;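 for AC50: reporter mRNA level measured by RT-PCR and capillary electrophoresis fluorescence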
# Summary of the method: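 Multiplexed reporter mRNA profiling in HepG2 after a 24 h chemical exposure. Curves fitted in both directions relative to DMSO negative control.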
# [4] = ATG_Oct_MLP_CIS: Attagene CIS-FACTORIAL HepG2 Assay for human Octamer-Binding Transcription Factor (Oct) (AID 2282993); conditions: HepG2 Attagene cis-factorial Oct reporter, mRNA; actives raise or lower the signal
# Summary of the method: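 After 24 h compound exposure, transfected HepG2 cells were lysed for total RNA; reporter-specific cDNA was PCR-amplified, fluorescently labelled and sized by capillary electrophoresis. Bidirectional curve fitting used DMSO as baseline.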
# [5] = target: Cellular tumor antigen p53 (Homo sapiens) (UniProt P04637); test: ATG_p53_CIS: Attagene CIS-FACTORIAL HepG2 Assay for human p53 Transcription Factor (AID 2282994); conditions: HepG2 p53 cis-element reporter, Attagene mRNA; actives raise or lower the signal
# Summary of the method: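 Multiplexed reporter mRNA assay in human HepG2 liver cells; cis-regulated units report endogenous factor activity. Values come from bidirectional curve fitting against DMSO negative control after 24 h treatment.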
# [6] = BSK_3C_TissueFactor: BioMAP Diversity Plus: 3C Assay for Tissue Factor Biomarker Activity (AID 2282997); conditions: BioMAP 3C HUVEC, tissue factor biomarker readout; actives raise or lower the signal
# Summary of the method: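 Primary human umbilical vein endothelial cells in the 3C system were exposed to test chemical for 24 h, then Tissue Factor measured by ELISA. Activity was fitted bidirectionally against DMSO as negative control and baseline.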
# [7] = BSK_3C_uPAR: BioMAP Diversity Plus: 3C Assay for Urokinase-type plasminogen activator receptor (uPAR) Biomarker Activity (AID 2282998); conditions: BioMAP 3C HUVEC, uPAR biomarker ELISA; actives raise or lower the signal
# Summary of the method: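 Values derive from bidirectional curve fitting relative to DMSO, which served as baseline of activity. uPAR was measured by ELISA in human umbilical vein endothelial primary cultures 24 h after compound addition.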
# [8] = BSK_3C_VCAM1: BioMAP Diversity Plus: 3C Assay for Vascular cell adhesion molecule 1 (VCAM1) Biomarker Activity (AID 2282999); conditions: BioMAP 3C HUVEC, VCAM1 ELISA, cytokine-stimulated; actives raise or lower the signal
# Summary of the method: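 Human umbilical vein endothelial cells were dosed with compound for 24 h, after which cell-surface VCAM-1 was quantified by ELISA. Bidirectional curve fitting used DMSO as negative control and activity baseline.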
# [9] = BSK_4H_Eotaxin3: BioMAP Diversity Plus: 4H Assay for Eotaxin 3 Biomarker Activity (AID 2283000); conditions: primary human endothelial cells (HUVEC); actives raise or lower the signal;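 note: CCL26 protein level quantified by ELISA in parallel with SRB cytotoxicity check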
# Summary of the method: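 HUVEC, 24 h post-dose, ELISA for Eotaxin-3/CCL26. Gain or loss of signal fitted bidirectionally vs DMSO baseline.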
# [10] = target: human Peroxisome Proliferator-activated Receptor delta (PPARd), PPARD (gene 5467) (UniProt Q03181); test: ATG_PPARd_TRANS: Attagene TRANS-FACTORIAL HepG2 Assay for human Peroxisome Proliferator-activated Receptor delta (PPARd) (AID 2283002; active = hit-call score of the fitted dose curve at least 0.9, where 1 is the maximum)
# Summary of the method: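 HepG2 cells transiently transfected with multiplexed GAL4-UAS reporter units and exogenous chimeric NR-Gal4 proteins; 24 h compound exposure. Reporter mRNA measured by RT-PCR, 6-FAM labelling, HpaI digestion and capillary electrophoresis; gain of signal versus DMSO.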
# [11] = read-out: Intercellular Adhesion Molecule 1 (ICAM1), ICAM1 (gene 3383); test: BSK_3C_ICAM1: BioMAP Diversity Plus: 3C Assay for Intercellular Adhesion Molecule 1 (ICAM1) Biomarker Activity (AID 2283003); conditions: primary human endothelial cells (HUVEC); actives raise or lower the signal
# Summary of the method: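 Primary human umbilical vein endothelial cells in the BioMAP 3C system were exposed to chemicals for 24 h, then ICAM-1 was quantified by ELISA. Activity was fitted bidirectionally against the DMSO negative control baseline.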
# [12] = BSK_3C_Proliferation: Cell Proliferation Assessment in the BioMAP Diversity Plus: 3C Assay (AID 2283006); conditions: primary human endothelial cells (HUVEC);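 for AC50: potency may reflect either rise or fall in cell number versus DMSO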
# Summary of the method: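 Human umbilical vein endothelial cells were grown sub-confluent and exposed to chemical for 48 h, then fixed with 10% TCA and stained with 0.1% sulforhodamine B; absorbance at 560 nm gave relative cell number, fitted bidirectionally against DMSO baseline.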
# [13] = target: Nuclear receptor subfamily 1 group I member 2 (Homo sapiens) (UniProt O75469); test: ATG_PXR_TRANS: Attagene TRANS-FACTORIAL HepG2 Assay for human Pregnane X Receptor (PXR) (AID 2283008; active = hit-call score of the fitted dose curve at least 0.9, where 1 is the maximum)
# Summary of the method: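 Measures mRNA induction of a GAL4-UAS-driven reporter in human HepG2 cells transiently expressing PXR fused to Gal4, following 24 h treatment. DMSO served as negative control and baseline.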
# [14] = target: human Peroxisome Proliferator-activated Receptor alpha (PPARa), PPARA (gene 5465) (UniProt Q07869); test: ATG_PPARa_TRANS: Attagene TRANS-FACTORIAL HepG2 Assay for human Peroxisome Proliferator-activated Receptor alpha (PPARa) (AID 2283001; active = hit-call score of the fitted dose curve at least 0.9, where 1 is the maximum;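 for AC50: potency for gain of reporter signal over DMSO so agonist or activator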)
# Summary of the method: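 HepG2 cells transiently transfected with multiplexed GAL4-UAS reporter units and chimeric NR-Gal4 constructs were dosed for 24 h. Reporter mRNA was measured by RT-PCR with fluorescent labelling and capillary electrophoresis; gain of signal fitted against DMSO.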
# [15] = target: Peroxisome proliferator-activated receptor gamma (Homo sapiens) (UniProt P37231); test: ATG_PPARg_TRANS: Attagene TRANS-FACTORIAL HepG2 Assay for human Peroxisome Proliferator-activated Receptor-gamma (PPARg) (AID 2283007; active = hit-call score of the fitted dose curve at least 0.9, where 1 is the maximum)
# Summary of the method: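 Gain-of-signal endpoint relative to DMSO, derived from reporter mRNA levels quantified by RT-PCR and capillary electrophoresis. Cells were HepG2 transiently expressing a chimeric NR-Gal4 construct with GAL4-UAS reporters, exposed to chemicals for 24 h.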
# [16] = target: human RAR-related Orphan Receptor beta (RORb), RORB (gene 6096) (UniProt Q92753); test: ATG_RORb_TRANS: Attagene TRANS-FACTORIAL HepG2 Assay for human RAR-related Orphan Receptor beta (RORb) (AID 2283010; active = hit-call score of the fitted dose curve at least 0.9, where 1 is the maximum)
# Summary of the method: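 HepG2 cells were transiently transfected with multiplexed GAL4-UAS reporter units expressing chimeric nuclear receptor–GAL4 proteins, then dosed for 24 h. Reporter mRNA was quantified by RT-PCR with fluorescent labelling and capillary electrophoresis; gain of signal was fitted relative to DMSO.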
# [17] = ATG_NF_kB_CIS: Attagene CIS-FACTORIAL HepG2 Assay for human Nuclear Factor Kappa B (NF-kB) (AID 2282991); conditions: HepG2 Attagene cis-factorial NF-kB reporter mRNA; actives raise or lower the signal
# Summary of the method: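 Measures mRNA induction of an NF-kB-responsive cis-element reporter in HepG2 cells transfected with multiple reporter units, sampled 24 h post-dosing; quantified by fluorescence after RT-PCR and capillary electrophoresis, fitted for activation or inhibition against DMSO.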
# Peroxisome proliferator-activated receptor gamma (Homo sapiens), sequence (P37231 whole entry, looked up, the tested form may be a part): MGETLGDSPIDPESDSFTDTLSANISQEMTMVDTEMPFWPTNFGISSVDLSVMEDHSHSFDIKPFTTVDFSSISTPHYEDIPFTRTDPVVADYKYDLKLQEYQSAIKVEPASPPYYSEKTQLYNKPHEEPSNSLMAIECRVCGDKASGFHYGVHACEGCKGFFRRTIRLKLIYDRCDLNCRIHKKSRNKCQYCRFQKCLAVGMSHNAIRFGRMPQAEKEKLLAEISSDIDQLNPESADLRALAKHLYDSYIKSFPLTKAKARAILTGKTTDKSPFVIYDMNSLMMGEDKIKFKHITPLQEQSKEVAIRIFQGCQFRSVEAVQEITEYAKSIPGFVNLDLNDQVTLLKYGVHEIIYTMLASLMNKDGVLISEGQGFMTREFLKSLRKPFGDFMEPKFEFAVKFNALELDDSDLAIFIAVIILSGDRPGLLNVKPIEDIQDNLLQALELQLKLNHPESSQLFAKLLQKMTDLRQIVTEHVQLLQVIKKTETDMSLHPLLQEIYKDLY
# Cellular tumor antigen p53 (Homo sapiens), sequence (P04637 whole entry, looked up): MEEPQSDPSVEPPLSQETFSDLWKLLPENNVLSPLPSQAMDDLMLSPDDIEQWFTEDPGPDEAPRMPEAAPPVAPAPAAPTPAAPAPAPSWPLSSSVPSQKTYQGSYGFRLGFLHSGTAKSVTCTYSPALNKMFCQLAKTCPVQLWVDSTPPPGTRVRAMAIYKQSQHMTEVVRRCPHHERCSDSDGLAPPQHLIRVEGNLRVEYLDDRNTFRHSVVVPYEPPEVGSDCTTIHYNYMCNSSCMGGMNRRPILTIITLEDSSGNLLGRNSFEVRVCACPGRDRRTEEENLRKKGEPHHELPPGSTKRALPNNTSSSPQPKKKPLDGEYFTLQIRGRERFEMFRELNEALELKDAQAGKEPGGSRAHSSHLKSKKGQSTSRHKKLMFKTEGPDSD
# human Peroxisome Proliferator-activated Receptor delta (PPARd), PPARD (gene 5467), sequence (Q03181 whole entry, looked up, the tested form may be a part): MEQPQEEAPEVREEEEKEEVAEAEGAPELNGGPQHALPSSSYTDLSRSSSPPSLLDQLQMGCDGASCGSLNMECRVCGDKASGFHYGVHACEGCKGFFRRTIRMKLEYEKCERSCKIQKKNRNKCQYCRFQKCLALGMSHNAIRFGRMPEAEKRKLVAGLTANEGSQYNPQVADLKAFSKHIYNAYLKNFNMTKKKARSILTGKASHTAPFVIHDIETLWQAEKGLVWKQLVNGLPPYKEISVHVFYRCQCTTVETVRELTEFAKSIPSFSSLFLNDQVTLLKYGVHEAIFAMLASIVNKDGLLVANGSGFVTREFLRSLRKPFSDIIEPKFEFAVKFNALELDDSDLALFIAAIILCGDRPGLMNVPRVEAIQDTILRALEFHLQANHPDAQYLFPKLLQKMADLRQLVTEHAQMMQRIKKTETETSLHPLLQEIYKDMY
# human Peroxisome Proliferator-activated Receptor alpha (PPARa), PPARA (gene 5465), sequence (Q07869 whole entry, looked up, the tested form may be a part): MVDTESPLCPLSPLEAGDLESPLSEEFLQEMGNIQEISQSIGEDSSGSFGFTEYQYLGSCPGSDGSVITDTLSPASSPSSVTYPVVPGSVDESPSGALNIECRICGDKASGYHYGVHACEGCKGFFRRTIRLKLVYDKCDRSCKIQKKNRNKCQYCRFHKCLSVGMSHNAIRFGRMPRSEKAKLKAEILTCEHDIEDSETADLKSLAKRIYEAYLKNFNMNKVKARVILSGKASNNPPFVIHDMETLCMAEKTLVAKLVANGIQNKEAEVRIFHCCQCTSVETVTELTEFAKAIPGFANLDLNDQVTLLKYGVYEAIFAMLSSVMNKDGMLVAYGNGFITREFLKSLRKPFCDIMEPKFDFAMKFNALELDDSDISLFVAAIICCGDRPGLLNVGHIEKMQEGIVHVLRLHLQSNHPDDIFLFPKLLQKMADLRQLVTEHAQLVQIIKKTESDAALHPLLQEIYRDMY
# human RAR-related Orphan Receptor beta (RORb), RORB (gene 6096), sequence (Q92753 whole entry, looked up, the tested form may be a part): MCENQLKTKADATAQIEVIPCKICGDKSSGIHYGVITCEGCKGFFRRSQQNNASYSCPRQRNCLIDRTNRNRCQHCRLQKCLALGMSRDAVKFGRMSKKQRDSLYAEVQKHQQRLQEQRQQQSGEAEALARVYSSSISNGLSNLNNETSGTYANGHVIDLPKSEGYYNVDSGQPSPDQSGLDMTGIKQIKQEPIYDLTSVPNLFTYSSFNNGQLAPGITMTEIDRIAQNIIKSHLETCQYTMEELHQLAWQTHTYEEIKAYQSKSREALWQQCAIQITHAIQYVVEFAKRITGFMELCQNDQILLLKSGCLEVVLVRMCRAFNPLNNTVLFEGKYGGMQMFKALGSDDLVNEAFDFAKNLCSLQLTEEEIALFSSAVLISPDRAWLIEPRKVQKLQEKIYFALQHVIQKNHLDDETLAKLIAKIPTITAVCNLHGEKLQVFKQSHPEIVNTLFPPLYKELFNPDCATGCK
# Myc proto-oncogene protein (Homo sapiens), sequence (P01106 whole entry, looked up): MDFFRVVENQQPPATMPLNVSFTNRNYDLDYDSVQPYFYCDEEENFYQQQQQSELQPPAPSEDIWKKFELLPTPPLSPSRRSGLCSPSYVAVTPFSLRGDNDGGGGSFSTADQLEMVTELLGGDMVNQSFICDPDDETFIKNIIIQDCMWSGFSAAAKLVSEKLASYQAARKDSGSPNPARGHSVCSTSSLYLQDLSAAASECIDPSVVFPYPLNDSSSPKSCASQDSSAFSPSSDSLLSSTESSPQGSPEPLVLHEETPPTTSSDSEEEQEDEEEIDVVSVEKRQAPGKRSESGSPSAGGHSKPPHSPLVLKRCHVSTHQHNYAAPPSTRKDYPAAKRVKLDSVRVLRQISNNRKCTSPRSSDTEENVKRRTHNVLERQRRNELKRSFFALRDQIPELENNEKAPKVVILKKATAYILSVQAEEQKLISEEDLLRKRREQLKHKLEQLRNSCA
# Nuclear receptor subfamily 1 group I member 2 (Homo sapiens), sequence (O75469 whole entry, looked up, the tested form may be a part): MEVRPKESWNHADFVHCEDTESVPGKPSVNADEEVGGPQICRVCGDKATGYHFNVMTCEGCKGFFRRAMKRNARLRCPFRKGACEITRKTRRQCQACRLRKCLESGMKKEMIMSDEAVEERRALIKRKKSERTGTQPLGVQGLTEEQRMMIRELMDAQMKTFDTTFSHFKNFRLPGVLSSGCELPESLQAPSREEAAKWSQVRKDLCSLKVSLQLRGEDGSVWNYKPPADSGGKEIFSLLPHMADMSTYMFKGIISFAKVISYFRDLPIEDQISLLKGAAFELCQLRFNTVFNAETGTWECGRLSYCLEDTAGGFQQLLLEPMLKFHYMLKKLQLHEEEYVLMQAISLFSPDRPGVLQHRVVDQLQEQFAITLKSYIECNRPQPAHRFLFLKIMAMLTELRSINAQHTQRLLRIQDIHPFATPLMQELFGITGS
compound,measurement,setting,value
O=C=NC1CCC(CC2CCC(N=C=O)CC2)CC1 (stereo unspecified),outcome,[1],inactive
same,AC50,[2],100 µM (active)
same,outcome,[3],inactive
same,AC50,[4],61.8 µM (active)
same,outcome,[5],inactive
same,AC50,[6],3.97 µM (active)
same,outcome,[7],inactive
same,outcome,[8],inactive
same,outcome,[9],inactive
same,outcome,[10],inactive
same,outcome,[11],inactive
same,AC50,[12],23.2 µM (active)
same,outcome,[13],inactive
CCCCCCCCCCCCCC(=O)O,outcome,[1],inactive
same,outcome,[2],inactive
same,AC50,[3],65.5 µM (active)
same,outcome,[4],inactive
same,outcome,[5],inactive
same,AC50,[14],27.9 µM (active)
same,outcome,[15],inactive
same,outcome,[13],inactive
C=C(C)C1CCC(C)CC1O (stereo unspecified),outcome,[1],inactive
same,outcome,[2],inactive
same,outcome,[3],inactive
same,outcome,[4],inactive
same,outcome,[5],inactive
same,outcome,[14],inactive
same,outcome,[15],inactive
same,outcome,[13],inactive
Cc1cc(C2(c3cc(C)c(O)cc3C)OS(=O)(=O)c3ccccc32)c(C)cc1O,outcome,[1],inactive
same,outcome,[2],inactive
same,outcome,[3],inactive
same,outcome,[4],inactive
same,outcome,[5],inactive
same,outcome,[6],inactive
same,outcome,[7],inactive
same,outcome,[8],inactive
same,outcome,[9],inactive
same,outcome,[11],inactive
same,outcome,[12],inactive
same,outcome,[15],inactive
same,AC50,[13],32.7 µM (active)
O=[N+]([O-])c1cc(C(F)(F)F)ccc1Cl,outcome,[1],inactive
same,outcome,[2],inactive
same,AC50,[3],50.9 µM (active)
same,outcome,[4],inactive
same,outcome,[5],inactive
same,outcome,[6],inactive
same,outcome,[7],inactive
same,outcome,[8],inactive
same,outcome,[9],inactive
same,outcome,[11],inactive
same,outcome,[12],inactive
same,outcome,[15],inactive
same,outcome,[13],inactive
Cc1ccccc1C=O,outcome,[1],inactive
same,outcome,[2],inactive
same,outcome,[3],inactive
same,outcome,[4],inactive
same,outcome,[5],inactive
same,outcome,[14],inactive
same,outcome,[10],inactive
same,outcome,[15],inactive
same,AC50,[13],20.9 µM (active)
same,outcome,[16],inactive
CCCCCCCCC=O,outcome,[1],inactive
same,outcome,[2],inactive
same,outcome,[3],inactive
same,outcome,[4],inactive
same,outcome,[5],inactive
same,outcome,[6],inactive
same,outcome,[7],inactive
same,outcome,[8],inactive
same,outcome,[9],inactive
same,AC50,[14],100 µM (active)
same,outcome,[11],inactive
same,outcome,[12],inactive
same,outcome,[16],inactive
CC(=O)[C@H]1CC[C@H]2[C@@H]3CC=C4C[C@@H](O)CC[C@]4(C)[C@H]3CC[C@]12C,outcome,[1],inactive
same,outcome,[2],inactive
same,AC50,[3],16.5 µM (active)
same,outcome,[4],inactive
same,outcome,[5],inactive
same,outcome,[6],inactive
same,outcome,[7],inactive
same,outcome,[8],inactive
same,outcome,[9],inactive
same,outcome,[10],inactive
same,outcome,[11],inactive
same,AC50,[12],7.47 µM (active) and 6.54 µM (active)
same,outcome,[15],inactive
same,AC50,[13],4.3 µM (active)
COc1c(Cl)c(Cl)c(Cl)c(Cl)c1Cl,outcome,[1],inactive
same,outcome,[2],inactive
same,outcome,[17],inactive
same,outcome,[3],inactive
same,AC50,[13],10.3 µM (active)
COc1ccc(Cl)cc1C,outcome,[1],inactive
same,outcome,[2],inactive
same,outcome,[3],inactive
same,outcome,[4],inactive
same,outcome,[5],inactive
same,outcome,[14],inactive
same,outcome,[13],inactive
C=C(C)C(=O)O,outcome,[1],inactive
same,outcome,[2],inactive
same,outcome,[3],inactive
same,outcome,[4],inactive
same,outcome,[5],inactive
same,outcome,[14],inactive
CC(C)=CCO,outcome,[1],inactive
same,outcome,[2],inactive
same,outcome,[3],inactive
same,outcome,[4],inactive
same,outcome,[5],inactive
same,outcome,[14],inactive
same,outcome,[10],inactive
same,outcome,[15],inactive
same,outcome,[13],inactive
same,outcome,[16],inactive

# Reference: PubChem BioAssay (EPA / NIEHS)
